In the library only some 8.8% were active in any assay of this set; here they are far more common.
ALDH1A1 inh = qHTS Assay for Inhibitors of Aldehyde Dehydrogenase 1 (ALDH1A1); Purified ALDH1A1, NADH fluorescence, propionaldehyde substrate; Aldehyde dehydrogenase 1A1 (Homo sapiens), P00352; Potency, µM (highest dose often 75.3 µM), hits mostly inhibitors; AID 1030, 2008; actives 7.3% (n = 220,000)
Target sequence (P00352 whole entry, looked up): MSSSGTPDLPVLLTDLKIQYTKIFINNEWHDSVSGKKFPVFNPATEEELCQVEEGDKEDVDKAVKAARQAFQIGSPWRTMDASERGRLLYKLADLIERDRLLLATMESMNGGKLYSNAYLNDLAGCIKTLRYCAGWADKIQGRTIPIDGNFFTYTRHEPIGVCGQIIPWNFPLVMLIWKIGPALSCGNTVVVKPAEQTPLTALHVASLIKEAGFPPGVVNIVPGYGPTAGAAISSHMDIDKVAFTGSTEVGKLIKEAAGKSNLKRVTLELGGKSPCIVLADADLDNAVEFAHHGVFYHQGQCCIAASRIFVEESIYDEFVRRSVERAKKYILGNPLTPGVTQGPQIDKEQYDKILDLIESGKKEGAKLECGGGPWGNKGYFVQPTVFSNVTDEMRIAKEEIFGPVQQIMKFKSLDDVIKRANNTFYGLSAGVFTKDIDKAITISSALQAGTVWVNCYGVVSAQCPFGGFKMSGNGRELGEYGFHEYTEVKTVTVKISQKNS
HTT aggregate = qHTS Multiplex Assay to Identify Dual Action Probes in a Cell Model of Huntington: Aggregate Formation (GFP). Potency, µM (highest dose often 46.1 µM), usual class: inhibitors. PC12 HttQ103-GFP aggregates, Acumen cytometry, 40 h. actives 1.1% (n = 220,000); active = well fitted curve in the direction sought with a large enough effect; inconclusive = small, poorly fitted or top-dose-only effect, or another doubt; inactive = no such curve, though single readings can be large; an effect the other way counts as inactive or inconclusive; also: nearly all actives have a fitted effect of over 60% in size
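Multiplexed with ATP-based cell death, this channel scores GFP aggregates in PC12 cells expressing inducible HTTex1-Q103-GFP. Induction used 100 nM tebufenozide; compounds were tested in concentration series.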
HTT cytoprotect = qHTS Multiplex Assay to Identify Dual Action Probes in a Cell Model of Huntington: Cytoprotection (ATP) | Potency, µM (titrated, usually from 56.4 µM), most hits filed as activators | actives 0.14% (n = 230,000) | PC12 HTT-Q103 induced, cytoprotection, ATP luminescence, 40 h; active = well fitted curve in the direction sought with a large enough effect; inconclusive = small, poorly fitted or top-dose-only effect, or another doubt; inactive = no such curve, though single readings can be large; an effect the other way counts as inactive or inconclusive; also: nearly all actives have a fitted effect of over 45% in size
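Rat PC12, Q103 Htt exon1-GFP fusion, ecdysone promoter; tebufenozide inducer 100 nM final; compound titration; qHTS, 1500 cells/well; ATPlite luminescent read.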
Lamin A splicing = qHTS Assay for Modulators of Lamin A Splicing; HeLa LMNA splicing GFP/RFP minigene ratio, 48 h; Potency, µM (series often up to 46.1 µM), actives largely listed as inhibitors; actives 0.01% (n = 200,000); AID 1487, 2009; active = well fitted inhibition curve with a large enough effect in the signal ratio, with a control signal flat, not every such curve was filed as active; inconclusive = small, poorly fitted or top-dose-only effect, or effect the other way, or a change in a side signal; the % refers to the signal ratio
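Read-out is the ratio of GFP to DsRed2 object intensity, acquired by 488 nm laser-scanning cytometry on HeLa lamin A-EGFP minigene reporter cells. Compound incubation 48 hrs at 37 °C in Opti-MEM with 2% FBS; DMSO 0.5% final.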
HPGD inh = qHTS Assay for Inhibitors of HPGD (15-Hydroxyprostaglandin Dehydrogenase). AID 894, 2007. actives 4.3% (n = 150,000). Potency, µM, hits mostly inhibitors. purified HPGD, NADH fluorescence kinetic, PGE2 substrate
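NADH formation kinetics: reaction with 30 uM PGE2 and 1 mM NAD+ (final), 20 nM enzyme, Tris-HCl pH 8 with Tween 20, after 15 min compound preincubation at room temperature. Fluorescence change, last versus first of five reads.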
Of the large screens only hits and unclear results are named; the others gave an inactive call. Unless noted, calls follow the shape of the dose curve; as a rule, active = well fitted inhibition curve with a large enough effect (not every such curve was filed as active); inconclusive = small, poorly fitted or top-dose-only effect, or another doubt; inactive = no such curve, though single readings can be large or run the other way.

C=Cc1ccc(C=C)cc1	ALDH1A1 inh 14µM (no result: HTT aggregate, Lamin A splicing)
CCC(=O)NC(=S)NNC(=O)c1ccc(NC(=O)c2ccccc2)cc1	ALDH1A1 inh inconclusive (no result: Lamin A splicing, HPGD inh)
CC(=O)NC(NC(=S)Nc1ccc(N=Nc2ccccc2)cc1)C(Cl)(Cl)Cl (configuration not stated)	ALDH1A1 inh 13µM, HTT aggregate inconclusive, Lamin A splicing inconclusive
C=C(C)CSc1nc(N)c(C#N)c(-c2ccc(C)cc2)c1C#N	ALDH1A1 inh 10µM, HPGD inh 14µM
C=CCNC(=O)c1ccccc1NC(=O)C1COc2ccccc2O1 (configuration not stated)	HTT aggregate 3.55µM, Lamin A splicing inconclusive (no result: HPGD inh)
CCCCC(=O)N1CCCC(c2nc3c(nnn3Cc3cc(C)ccc3C)c(=O)[nH]2)C1 (configuration not stated)	ALDH1A1 inh inconclusive, HPGD inh 2.2µM
CC1(C)CC(=O)C=C(Nc2cc(-c3ccccc3)[nH]n2)C1	ALDH1A1 inh 4.5µM
O=C(NCCc1ccccc1)C1CCN(S(=O)(=O)c2ccc(-n3cnnn3)cc2)CC1	ALDH1A1 inh 14µM, HTT aggregate 2.8µM
N#Cc1cn(-c2ccccc2)nc1-c1ccco1	ALDH1A1 inh 28µM
C[C@H](c1ccccc1)N1C(=O)[C@H]2[C@@H]3[C@H](O)[C@H](O)CC(=O)[C@H]3CC[C@H]2C1=O	none (no result: HTT aggregate, Lamin A splicing, HPGD inh)
Cc1ccc(-c2nc3cc(N)ccc3o2)c(C)c1	ALDH1A1 inh inconclusive, HPGD inh inconclusive
CC1CCCCN1C(=O)c1ccc(COc2ccc([N+](=O)[O-])cc2)o1 (configuration not stated)	ALDH1A1 inh 14µM, Lamin A splicing inconclusive, HPGD inh 22µM (no result: HTT cytoprotect)
Cc1ncoc1C(=O)N1CCCC(C(=O)c2ccc(Oc3ccccc3)cc2)C1 (configuration not stated)	ALDH1A1 inh 2.82µM (no result: Lamin A splicing, HPGD inh)
CCC1CN(C(=O)N2CCC(C(=O)NCCc3cc(OC)ccc3OC)CC2)c2ccccc2O1 (configuration not stated)	none (no result: ALDH1A1 inh, HTT aggregate, HTT cytoprotect, HPGD inh)
Cc1cc(C=O)c(C)n1-c1ccc(N2CCOCC2)cc1	ALDH1A1 inh 3.2µM, Lamin A splicing inconclusive
O=C(Nc1ccccc1)N1CC2(CCN(S(=O)(=O)c3ccccc3)CC2)C1	none (no result: HTT aggregate, Lamin A splicing)
CCN(CC)CCNC(=O)C1CCN(c2nn3cc(-c4ccc(F)cc4)nc3s2)CC1	none (no result: ALDH1A1 inh, HTT aggregate, HTT cytoprotect, HPGD inh)
Cc1ccc(S(=O)(=O)NCC(c2ccc(N(C)C)cc2)N2CCc3ccccc32)cc1 (configuration not stated)	none (no result: ALDH1A1 inh, HTT aggregate, HTT cytoprotect, HPGD inh)
CC(C)(C)OC(=O)NCCCCC1=CC2=CC(=O)C(C)(OC(=O)CCc3ccccc3)C(=O)C2=CO1 (configuration not stated)	none (no result: HTT aggregate, Lamin A splicing)
COc1ccccc1C(=O)NCC(=O)Nc1ccccc1	HTT aggregate 0.355µM
CSc1nc2sc3c(c2c(=O)n1C)CCC(C)C3 (configuration not stated)	ALDH1A1 inh 25µM
CC1(C)CC(=O)C=C(Nc2ccc(F)cc2F)C1	ALDH1A1 inh inconclusive
CCCC[n+]1c(-c2ccc(Cl)cc2Cl)csc1Nc1ccccc1	none
Cc1nn(CCc2n[nH]c(=S)n2C2CCCCC2)c(C)c1Br	ALDH1A1 inh 20µM, HPGD inh 25µM
COC(=O)C1=C(C(=O)OC)[C@@H]2N(Cc3ccccc3)c3ccccc3[C@@]23C[C@@H](C(=O)OC)N(S(=O)(=O)c2ccc([N+](=O)[O-])cc2)C3=N1	none (no result: HTT aggregate)
CCOc1ccc(/C=C/C(=O)Nc2ccc(OC)cc2[N+](=O)[O-])cc1	none
CCCCOC(=O)c1ccc(NC(=S)NC(=O)c2c(Br)c(C)nn2C)cc1	ALDH1A1 inh 4µM
C=C1CCC2C(CC2(C)C)C(=O)CCC1O (configuration not stated)	none (no result: HTT aggregate, HTT cytoprotect)
C=CCOC(=O)C1=C(C)N=C2SCCC(=O)N2C1c1ccc(OC(=O)c2ccco2)cc1 (configuration not stated)	ALDH1A1 inh 20µM
Cc1cccc(-n2ncc3c(N4CCCCCC4)ncnc32)c1	none (no result: ALDH1A1 inh, HTT aggregate, HTT cytoprotect, HPGD inh)
O=C(Oc1ccc(N(Cc2cccs2)C2=NS(=O)(=O)c3ccccc32)cc1)c1ccco1	ALDH1A1 inh 28.2µM
CCCNC(=O)CNC(=S)N(Cc1ccccc1F)C1CCCCC1	ALDH1A1 inh 10µM (no result: HPGD inh)
CC(=O)/C=C/n1c(=S)oc2ccccc21	ALDH1A1 inh 7.9µM, HTT aggregate 7.1µM, Lamin A splicing inconclusive
NNC(=O)c1ccc([N+](=O)[O-])c(CS(=O)(=O)c2ccc(Cl)cc2)c1	ALDH1A1 inh 11.2µM
CCOC(=O)C1(CCCc2ccccc2)CCN(C(=O)c2cnc(C)cn2)CC1	ALDH1A1 inh 4.47µM (no result: Lamin A splicing, HPGD inh)
CC(=O)c1cnc2cc(C)nn2c1C	none
Oc1c(N=NC(=S)Nc2ccccc2F)c2ccccc2n1Cc1ccccc1F	ALDH1A1 inh 20µM (no result: Lamin A splicing, HPGD inh)
O=C(CN1CCN(c2ccccn2)CC1)NC1CCCC1	ALDH1A1 inh 25µM (no result: HTT aggregate)
CCCCn1c(CN2CCN(c3cccc(Cl)c3)CC2)nc2c1c(=O)n(C)c(=O)n2C	ALDH1A1 inh 16µM, Lamin A splicing inconclusive
COc1ccc2c(c1)C(=O)[C@@H](OC(=O)N[C@H]1CCCc3ccccc31)[C@H](c1ccc(OC)c(Br)c1)O2	ALDH1A1 inh 13µM (no result: HTT aggregate, Lamin A splicing)
Clc1ccc(-c2csc(Nc3ccccc3)[n+]2Cc2ccco2)c(Cl)c1	ALDH1A1 inh 18µM, HTT aggregate inconclusive, Lamin A splicing inconclusive (no result: HPGD inh)
O=C(COc1ccccc1)NNc1c2ccccc2nc2ccccc12	ALDH1A1 inh inconclusive, Lamin A splicing inconclusive
CC(SCc1ccccc1)C(=O)NN=C1CCN(C)CC1 (configuration not stated)	ALDH1A1 inh 1.26µM
O=C(CNC(=O)/C=C/c1ccccc1)N=Nc1c(O)n(Cc2ccccc2)c2ccccc12	ALDH1A1 inh 3.5µM
CCOC(=O)c1c(C)[nH]c(CCC(=O)Nc2ccc(C)c(F)c2)c1C	none (no result: ALDH1A1 inh, HTT aggregate, HTT cytoprotect, HPGD inh)
COc1ccc(CNC(=O)CN2C(=O)CC(c3ccc(C)c(C)c3)=Nc3ccccc32)cc1	none (no result: ALDH1A1 inh, HTT aggregate, HTT cytoprotect, HPGD inh)
